Growth inhibition data for 19 compounds are collected here from PubChem BioAssay (NCI).

About 79,000 compounds went through this panel and 15% of them were active in at least one assay; those are over-represented in the sample as a whole. Unmarked numbers belong to inactive results. The source made the active and inactive calls. Rule as the data show it: active = growth inhibition above about 70%; inactive = the rest.

Assay [1] can be described thus: NCI Yeast Anticancer Drug Screen. Data for the rad50 strain (AID 155).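 Also: 0% = growth of vehicle-only cultures of the same strain.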 Particulars: S. cerevisiae rad50 strain growth inhibition; at 50.0 µM; hits give high values. The gist of the method: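 Vehicle-treated cultures provide the reference for the growth inhibition reported for compound-exposed, repair-deficient yeast.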
Assay [2] in a line: NCI Yeast Anticancer Drug Screen. Data for the mec2-1 strain (AID 157). The note with it: S. cerevisiae mec2-1 strain, at 50.0 µM, hits give high values. The gist of the method:
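Cells of the genetically defined mec2-1 yeast strain are incubated with test compound. Inhibition of growth is calculated against vehicle-treated controls.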

Assay [3] is described as follows: NCI Yeast Anticancer Drug Screen. Data for the sgs1 mgt1 strain (AID 161).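 Also: 0% = growth of cultures given vehicle only.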 Particulars: S. cerevisiae sgs1 mgt1 strain, at 50.0 µM, hits give high values. The gist of the method:
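Read-out: growth inhibition vs vehicle controls. Cells: mutant yeast strain deficient in DNA damage repair.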

The nature of assay [4]: NCI Yeast Anticancer Drug Screen. Data for the cln2 rad14 strain (AID 165).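 Also: 0% = growth equal to vehicle treated cultures.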 Particulars: S. cerevisiae cln2 rad14 strain, at 50.0 µM, hits give high values. The gist of the method:
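The screen exposed genetically defined yeast (cln2 rad14) to test compounds and scored growth inhibition relative to vehicle-treated controls.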

A short description of assay [5]: NCI Yeast Anticancer Drug Screen. Data for the bub3 strain (AID 167). The note with it: S. cerevisiae bub3 mutant strain, at 50.0 µM, hits give high values. The gist of the method: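 Mutant yeast screening strain plus compound; vehicle-treated cultures serve as the 0% inhibition reference.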
Assay [6] is described as follows: NCI Yeast Anticancer Drug Screen. Data for the mlh1 rad18 strain (AID 175). Particulars: S. cerevisiae mlh1 rad18 strain growth inhibition; at 50.0 µM; hits give high values. The gist of the method: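 Compound-treated yeast growth, normalised to vehicle controls. Strain bears defined DNA repair mutations.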

For the compound `Cc1n[nH]c(=S)n1N`, the growth inhibition was -9.4% in assay [1]; -1.9% in assay [2]; -24.4% in assay [3]; -25.9% in assay [4]; -14.5% in assay [5]; -3.5% in assay [6].
For `Cc1ccc(N2C(=O)ON(c3ccccc3)C2c2ccccc2)cc1` (centres undefined), the growth inhibition in assay [1] was 3.6%; in assay [2], -5.8%; in assay [3] it was -4.45%; in assay [4], 5.9%; in assay [5], 12.4%; in assay [6], -15.9%.
`C=CCCCCCCCCC(=O)NCCN1CCOCC1`: the growth inhibition in assay [1] is 84.5% (active); in assay [2], 93.8% (active); in assay [3], 99.2% (active); in assay [4], 93.8% (active); in assay [5] it was 91.8% (active); in assay [6] it was 98.2% (active).
`C=CCN1C2Cc3cc(OC)c(OC)cc3C1Cc1cc(OC)c(OC)cc12`: the growth inhibition is 0.15% in assay [1]; -19.2% in assay [2]; -23.6% in assay [3]; -6.45% in assay [4]; -16.2% in assay [5]; -10.3% in assay [6].
For `CC1CNCC(C)N1C(=O)c1ccccc1` (centres undefined), the growth inhibition in assay [1] is 3.85%; in assay [2], 5.15%; in assay [3], -7.7%; in assay [4], 3.25%; in assay [5] it was 1.5%; in assay [6], -39.5%.
On to `O=C(Nc1nnc(C(F)(F)F)s1)c1c(F)cccc1F`, for which the growth inhibition is 7.75% in assay [1]; 16.7% in assay [2]; 24.9% in assay [3]; 19.5% in assay [4]; 37% in assay [5]; 30.1% in assay [6].
Turning to `c1ccc(C2=NC3(CCCCC3)N=C2c2ccccc2)cc1`, the growth inhibition in assay [1] is 27.1%; in assay [2] it was 12.3%; in assay [3], 6.6%; in assay [4] it was -32%; in assay [5], 21.2%; in assay [6], 25.1%.
As to `Fc1ccc(-c2ncc(-c3ccccc3)o2)cc1`, the growth inhibition in assay [1] was 0.95%; in assay [2] it was -22.9%; in assay [3] it was 5.45%; in assay [4], 0.05%; in assay [5] it was -14.8%; in assay [6] it was -12.9%.
As to `CS(=O)(=O)c1[nH]nc2[nH]c(=O)[nH]c(=O)c12`, the growth inhibition was -30.5% in assay [1]; -30.4% in assay [2]; -26.5% in assay [3]; -4.7% in assay [4]; -28.8% in assay [5]; 6.85% in assay [6].
Turning to `BrC1=C(c2ccccc2)C2CCCCC2C1(Br)c1ccccc1` (centres undefined), the growth inhibition in assay [1] was 96.2% (active); in assay [2], 97.1% (active); in assay [3], 97.8% (active); in assay [4] it was 96.9% (active); in assay [5], 96.8% (active); in assay [6], 98% (active).
On to `CCCCCC(CCCCC)c1ccccn1`, for which the growth inhibition in assay [1] was -14.3%; in assay [2], -11.4%; in assay [3], 3.95%; in assay [4], 22.4%; in assay [5], 26.9%; in assay [6], 4.1%.
For the compound `NS(=O)(=O)c1ccc(NO)cc1`, the growth inhibition in assay [1] is -16.1%; in assay [2], -7.45%; in assay [3] it was 6.3%; in assay [4], -15.2%; in assay [5], 6.9%; in assay [6] it was 9.85%.
On to `CCN(CC)CCNc1nc(N)c(C#N)c(C#N)c1C#N`, for which the growth inhibition in assay [1] was 5.8%; in assay [2], -14.4%; in assay [3], -4.55%; in assay [4], 9%; in assay [5], -8.3%; in assay [6] it was 1.45%.
Take `Nc1nc(-c2ccccc2)cc(-c2ccc(F)cc2)c1-c1ccc(Cl)cc1`: the growth inhibition in assay [1] was 16.9%; in assay [2], -9.2%; in assay [3], 20.4%; in assay [4] it was 24.6%; in assay [5], -0.95%; in assay [6] it was -73.5%.
Take `CCCCn1cnc2c(SCc3ccc(Cl)cc3Cl)nc(N)nc21`: the growth inhibition in assay [1] is 1.15%; in assay [2] it was 25.2%; in assay [3], 7.35%; in assay [4], 21.2%; in assay [5] it was 15.3%; in assay [6], -8.2%.
As to `CC1(C)C(=O)C(C)(C)C(=O)C(C)(C)C1=O`, the growth inhibition is 2.45% in assay [1]; -15.7% in assay [2]; 5.4% in assay [3]; 16.9% in assay [4]; 11.3% in assay [5]; -0.3% in assay [6].
For `C[C@H](C(=O)C12CC3CC(CC(C3)C1)C2)[C@H](O)c1ccccc1`, the growth inhibition was 5.85% in assay [1]; 4.7% in assay [2]; -10.8% in assay [3]; 17% in assay [4]; -11.5% in assay [5]; -18.2% in assay [6].
As for `CCNC(=O)C1CCCN1C(=O)C(CCCN=C(N)N)NC(=O)C(CC(C)C)NC(=O)C(Cc1c[nH]c2ccccc12)NC(=O)C(Cc1ccc(O)cc1)NC(=O)C(CO)NC(=O)C(Cc1c[nH]c2ccccc12)NC(=O)C(Cc1cnc[nH]1)NC(=O)C1CCC(=O)N1` (centres undefined), the growth inhibition in assay [1] is -11.6%; in assay [2] it was -10.6%; in assay [3], -18.5%; in assay [4], -21.6%; in assay [5] it was 6.05%; in assay [6] it was 10.2%.
On to `O=C(c1ccccc1)[n+]1ccc2ccccc2c1`, for which the growth inhibition is -19.1% in assay [1]; -21.2% in assay [2]; -4.35% in assay [3]; 0.45% in assay [4]; -6.25% in assay [5]; -13.1% in assay [6].
